{"source": "PubChem BioAssay AID431", "about": "(Sanford-Burnham Center for Chemical Genomics, 2006)", "note": "Hit rate of the full screen: of about 63,000 compounds, about 1,100 (1.7%) were called active. For the sample, actives were picked, then their nearest neighbours and some compounds at random. Measured potencies and affinities stand elsewhere. Unmarked numbers belong to inactive results.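 Rule for the calls: active = compounds whose percent cytotoxicity in the single-dose primary screen, scaled between solvent and toxic-drug controls, exceeds 50; inactive = the rest.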"}
{"test": "cytotoxicity in KRAS-transformed pancreatic duct cells, primary screen, cell-based, fluorescence, HTS (AID 431);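 note: 0% = DMSO solvent wells and 100% = doxorubicin-treated wells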", "conditions": "HPDE-C7K KRASV12 cells, Alamar Blue viability, 48 h; at 10 µM; active compounds read high"}
{"smiles": "COC(=O)C1C(=O)C2=C(CC1C)NC(=O)CC2c1ccc(O)c(OC)c1", "note": "(configuration not stated)", "cytotoxicity": "-9.5%"}
{"smiles": "N#C/C(=C(/O)COC(=O)c1ccc2c(c1)OCCO2)c1nc2ccccc2[nH]1", "cytotoxicity": "17.6%"}
{"smiles": "O=C(NCc1ccccn1)c1ccc(/C=N/O)nc1", "cytotoxicity": "0.9%"}
{"smiles": "O=C(c1ccc(Cl)cc1)c1ccc(OCC(O)CN2CCOCC2)cc1", "note": "(configuration not stated)", "cytotoxicity": "2.3%"}
{"smiles": "COc1ccccc1-c1nnc2n1N=C(C)CS2", "cytotoxicity": "-13.6%"}
{"smiles": "CCCn1c(NC(=O)c2ccc(C)cc2)nc2ccccc21", "cytotoxicity": "-46.1%"}
{"smiles": "Cc1occc1-c1nc(-c2ccccn2)no1", "cytotoxicity": "-13.5%"}
{"smiles": "COC(=O)c1ccc(Oc2cc(C)nc(-n3nc(C)cc3C)n2)cc1", "cytotoxicity": "32.6%"}
{"smiles": "COc1ccc(-c2onc(C)c2-c2ccccc2)c(O)c1", "cytotoxicity": "15.1%"}
{"smiles": "CC(=O)C1=C(C)NC(C)=C(C(C)=O)C1c1ccc(-c2ccccc2Cl)o1", "cytotoxicity": "-13%"}
{"smiles": "COC(=O)c1ccc(C2/C(=C(\\O)c3ccc(OC)c(C)c3)C(=O)C(=O)N2c2cc(C)on2)cc1", "note": "(configuration not stated)", "cytotoxicity": "13.9%"}
{"smiles": "CS(=O)(=O)N(CC(=O)NCc1ccc2c(c1)OCO2)Cc1ccc(Cl)cc1", "cytotoxicity": "-14.6%"}
{"smiles": "CN(C)CCCNc1ncnc2c1cnn2-c1ccccc1", "cytotoxicity": "0.7%"}
{"smiles": "CCOC(=O)C1CCCN(c2nc3ccccc3nc2C(C#N)C(=O)OC(C)C)C1", "note": "(configuration not stated)", "cytotoxicity": "-4.8%"}
{"smiles": "CCCSCCCNC(=O)Cn1cc2c(n1)CCC(C)C2", "note": "(configuration not stated)", "cytotoxicity": "4.6%"}
{"smiles": "COC(=O)c1ccc(-c2ccco2)n1Cc1nc(-c2ccc(OC)c(OC)c2)oc1C", "cytotoxicity": "74.4% (active)"}
{"smiles": "Cc1ccc2c(c1)[nH]c1c(=O)n(CCCN3CCOCC3)cnc12", "cytotoxicity": "-20.9%"}
{"smiles": "COc1cccc(C2C=C(c3ccc(Br)s3)Nc3ncnn32)c1OC", "note": "(configuration not stated)", "cytotoxicity": "-7.6%"}
{"smiles": "O=C(Nc1nc2c(s1)CCc1ccccc1-2)c1cccs1", "cytotoxicity": "-14.1%"}
{"smiles": "O=C(Oc1ccc2c(c1)OCO2)c1cccs1", "cytotoxicity": "-6%"}
{"smiles": "CC(=O)N(CCc1ccccc1C)Cc1cc2cc3c(cc2[nH]c1=O)OCO3", "cytotoxicity": "53.3% (active)"}
{"smiles": "O=c1c2ccccc2nc(-c2ccccc2)n1CCCn1ccnc1", "cytotoxicity": "-22.7%"}
{"smiles": "COc1ccc(C(=O)CSC2=C(C#N)C3(CCCCC3)C(C#N)=C(N)N2)cc1", "cytotoxicity": "30.1%"}
{"smiles": "C=CCNc1nc(-c2sc(NC(=O)CC)nc2C)cs1", "cytotoxicity": "31.5%"}
{"smiles": "COc1ccc(OCC(O)Cn2c(=N)n(Cc3ccccc3)c3ccccc32)cc1", "note": "(configuration not stated)", "cytotoxicity": "22.1%"}
{"smiles": "O=C(CSCc1ccccc1)Nc1nccs1", "cytotoxicity": "-4.5%"}
{"smiles": "CC1CCc2nn(CC(=O)NCCN3CCOCC3)cc2C1", "note": "(configuration not stated)", "cytotoxicity": "-3.4%"}
{"smiles": "CCOC(=O)N1CCN(C(=O)c2ccc3c(c2)sc2nc(-c4ccc(OC)cc4)cn23)CC1", "cytotoxicity": "19%"}
{"smiles": "Cn1c(Cn2c(=O)sc3ccccc32)nnc1SCC(=O)N1CCN(c2ccccc2)CC1", "cytotoxicity": "8.3%"}
{"smiles": "CC(C)(C)OC(=O)N1CCC[C@H]1C(=O)NCC1CCC(C(=O)O)CC1", "note": "(some centres not stated)", "cytotoxicity": "7.4%"}
{"smiles": "CCOC(=O)COc1ccc2nsnc2c1Cl", "cytotoxicity": "2.6%"}
{"smiles": "CCOC(=O)N1CCC(N2CCN(S(=O)(=O)CC)CC2)CC1", "cytotoxicity": "3.6%"}
{"smiles": "CCOC(=O)C1CCN(c2ncnc3c2cnn3-c2ccccc2)CC1", "cytotoxicity": "2.3%"}
{"smiles": "O=C(NC1CCCC1)c1sc(=S)n2c1[nH]c(=O)c1ccccc12", "cytotoxicity": "68.9% (active)"}
{"smiles": "COc1nc(-c2ccccc2)ccc1-c1noc(-c2ccco2)n1", "cytotoxicity": "-3%"}
{"smiles": "Cc1ccc2c(c1)nnn2C1CCN(C(=O)c2cccs2)CC1", "cytotoxicity": "-4.8%"}
{"smiles": "Cc1cc(C)n(-c2nc(Nc3ccccc3)nc(-n3nc(C)cc3C)n2)n1", "cytotoxicity": "9.6%"}
{"smiles": "O=C(Cn1nnc(-c2ccccc2F)n1)Nc1ccc(S(=O)(=O)NC2CCCC2)cc1", "cytotoxicity": "-26.3%"}
{"smiles": "COC(=O)Nc1nc2ccc(Sc3ccccc3)cc2[nH]1", "cytotoxicity": "57.5% (active)"}
{"smiles": "COC(=O)c1ccc(Oc2cc(C)nc(NCc3ccccc3)n2)cc1", "cytotoxicity": "1.6%"}
{"smiles": "COc1ccc(-c2nc(CS(=O)CC(=O)NCC3CCCO3)c(C)o2)cc1", "note": "(configuration not stated)", "cytotoxicity": "-1.7%"}
{"smiles": "N#Cc1c(NC(=O)c2ccc(Br)o2)n(-c2ccccc2)c2nc3ccccc3nc12", "cytotoxicity": "58.7% (active)"}
{"smiles": "C=CCSC1=N/C(=C\\c2cc(OC)c3c(c2)OCO3)C(=O)S1", "cytotoxicity": "16.5%"}
{"smiles": "COc1cc(C2c3c(n[nH]c3C)C(=O)N2c2ccc(Br)cc2)ccc1O", "note": "(configuration not stated)", "cytotoxicity": "37.4%"}
{"smiles": "O=C(NCc1ccccc1)c1cccc(NC(=O)c2ccco2)c1", "cytotoxicity": "35.4%"}
{"smiles": "CCn1c2c(c3cc(Cl)ccc31)CCCC2=O", "cytotoxicity": "-6.2%"}
{"smiles": "Fc1cccc(F)c1CN1CCN(c2ncccn2)CC1", "cytotoxicity": "-1.5%"}
{"smiles": "Cc1nc2ccccc2c(=O)n1/N=C/c1c(O)ccc2oc3c(c12)CCCC3", "cytotoxicity": "72.1% (active)"}
{"smiles": "Cc1ccc(N2CCN(c3ccc(C)cc3)C2c2ccncc2)cc1", "cytotoxicity": "-25.3%"}
{"smiles": "COC(=O)CSc1nc(-c2cccs2)ccc1C#N", "cytotoxicity": "12.6%"}
{"smiles": "O=c1[nH]c(=O)n([C@H]2C[C@H](O)[C@@H](CO)O2)cc1F", "cytotoxicity": "55.6% (active)"}
{"smiles": "COC(=O)c1cc(=O)n(Cc2ccco2)c(=Nc2ccc(F)c(Cl)c2)s1", "cytotoxicity": "26.9%"}
{"smiles": "CCN(CC)CCCNC(=O)Cn1cc2c(n1)CCC(C)C2", "note": "(configuration not stated)", "cytotoxicity": "3.7%"}
{"smiles": "CCOC(=O)c1[nH]c(C)c(C(=O)NCCN2CCOCC2)c1C", "cytotoxicity": "8.4%"}
{"smiles": "COC(=O)C1=C(C)n2cnnc2NC1c1ccc(Cl)cc1", "note": "(configuration not stated)", "cytotoxicity": "6.1%"}
{"smiles": "Cc1ccc2[nH]c3c(c2c1)CN(C(=O)CN1CCCc2ccccc21)CC3", "cytotoxicity": "54.4% (active)"}
{"smiles": "CC1CC(=O)N(CC(=O)N2CCCC2)c2ccccc2S1", "note": "(configuration not stated)", "cytotoxicity": "-21%"}
{"smiles": "COCc1nc2ccccc2n1Cc1ccc(Br)cc1", "cytotoxicity": "-5.7%"}
{"smiles": "Cc1ccc(S(=O)(=O)N2CCN(S(=O)(=O)N3CCCCC3)CC2)c(C)c1", "cytotoxicity": "6.6%"}
{"smiles": "CCn1c(SCC(=O)Nc2oc(-c3ccccc3)c(-c3ccccc3)c2C#N)nnc1-c1ccco1", "cytotoxicity": "29.1%"}
{"smiles": "CCOC(=O)c1[nH]c(C)c(C(=O)Nc2ccccc2C)c1C", "cytotoxicity": "45.7%"}
{"smiles": "COCCNC(=O)c1c(N)n(CCCn2ccnc2)c2nc3ccccc3nc12", "cytotoxicity": "6.1%"}
{"smiles": "O=C1c2ccccc2C(=O)N1CCCc1nc2ccccc2c(=O)n1CCCn1ccnc1", "cytotoxicity": "-31.5%"}
{"smiles": "COc1ccc(-c2csc3ncnc(NCCN4CCOCC4)c23)cc1", "cytotoxicity": "25.8%"}
{"smiles": "COC(=O)c1c(NC(=O)c2ccoc2C)sc2c1CCC2", "cytotoxicity": "-18%"}
{"smiles": "O=C(NCCc1cn2ccccc2n1)c1ccc(Br)o1", "cytotoxicity": "-1.7%"}
{"smiles": "O=C1COc2ccc3ccccc3c2CN1", "cytotoxicity": "-9.6%"}
{"smiles": "Cn1c(NCC(O)c2ccccc2)nc2c1c(=O)n(Cc1ccc(Cl)cc1)c(=O)n2C", "note": "(configuration not stated)", "cytotoxicity": "50.4% (active)"}
{"smiles": "COc1ccc2nc3c(cc2c1)c(NC(=O)c1cccs1)nn3CC(C)C", "cytotoxicity": "52.8% (active)"}
{"smiles": "COc1ccc(NS(=O)(=O)c2ccc(O)c(C(=O)OCC(=O)N3CC(C)OC(C)C3)c2)cc1", "note": "(configuration not stated)", "cytotoxicity": "11.2%"}
{"smiles": "COc1ccc2nc(NCCO)[nH]c2c1", "cytotoxicity": "-14.2%"}
{"smiles": "CC(C)n1c(C(=O)OCC(=O)NCc2ccc3c(c2)OCO3)cc2sccc21", "cytotoxicity": "22.7%"}
{"smiles": "CCOC(=O)C1CCCN(c2nc3ccccc3nc2C(C#N)C(=O)OC(C)COC)C1", "note": "(configuration not stated)", "cytotoxicity": "31.8%"}
{"smiles": "CC(C)C[C@H](NC(=O)NCc1ccc(Cl)cc1)C(=O)O", "cytotoxicity": "5.3%"}
{"smiles": "O=C(Nc1nc(-c2ccc3c(c2)OCO3)cs1)C1CC1", "cytotoxicity": "-0.9%"}
{"smiles": "CCOc1cc(N2CCOCC2)c(OCC)cc1NC(=O)Cc1ccc(OC)c(OC)c1", "cytotoxicity": "-1.4%"}
{"smiles": "CC(C)(C)Cc1nc(-c2ccccn2)no1", "cytotoxicity": "-9.1%"}
{"smiles": "COC(=O)C(NC(=O)c1ccccc1)=C(C)C", "cytotoxicity": "-16.9%"}
{"smiles": "CN(C)CCCN1c2ccccc2CCc2ccccc21", "cytotoxicity": "20.3%"}
{"smiles": "CC1Oc2ccccc2N(CC(=O)c2cccc(Cl)c2)C1=O", "note": "(configuration not stated)", "cytotoxicity": "-8.4%"}
{"smiles": "CCCCN(CC)C(=O)c1ccc(Cl)c(Cl)c1", "cytotoxicity": "-3.6%"}
{"smiles": "COC(=O)C1=C(C)N(C)C(C)=C(C(=O)OC)C1c1ccncc1", "cytotoxicity": "-1%"}
{"smiles": "Cc1ncoc1C(=O)Nc1ccc(Oc2ccccc2)cc1", "cytotoxicity": "-7.3%"}
{"smiles": "COc1ccc(S(=O)(=O)n2nc(OC(=O)c3ccccc3)cc2N)cc1", "cytotoxicity": "0%"}
{"smiles": "NC(=O)C1CCCN(Cc2ccc(Cl)cc2)C1", "note": "(configuration not stated)", "cytotoxicity": "-10.3%"}
{"smiles": "COc1ccc(OC)c2sc(N3CCN(c4ccccc4)CC3)nc12", "cytotoxicity": "15.9%"}
{"smiles": "CCOC(=O)N1CCN(C(=O)c2ccccc2CCc2ccccc2)CC1", "cytotoxicity": "12.2%"}
{"smiles": "CCC(=O)N1c2ccccc2NC2=C(C(=O)CC(c3ccco3)C2)C1c1ccco1", "note": "(configuration not stated)", "cytotoxicity": "7.6%"}
{"smiles": "Clc1ccc(OCCn2ccnc2)c(Cl)c1", "cytotoxicity": "-10.5%"}
{"smiles": "CCOC(=O)N1CCN(Cc2nc3c(c(=O)[nH]c(=O)n3C)n2CCCc2ccccc2)CC1", "cytotoxicity": "-0.5%"}
{"smiles": "Cc1nc(NS(=O)(=O)c2cccs2)c2c3c(sc2n1)CCC3", "cytotoxicity": "10.8%"}
{"smiles": "CCc1ccc2oc(-c3cccc(NC(=O)c4cccnc4)c3)nc2c1", "cytotoxicity": "10.6%"}
{"smiles": "COc1ccccc1NC(=O)COc1ccc(C(=O)OCC(=O)N2CCCC2=O)cc1OC", "cytotoxicity": "-27.1%"}
{"smiles": "CCOC(=O)c1ccc(N=c2sc(C(=O)OC)cc(=O)n2Cc2ccco2)cc1", "cytotoxicity": "119% (active)"}
{"smiles": "CCN(CCNC(=O)C1CCN(S(C)(=O)=O)CC1)c1ccccc1", "cytotoxicity": "-4.7%"}
{"smiles": "O=C1CC(c2ccccc2)CC2=C1CN(C1CCCCC1)CN2", "note": "(configuration not stated)", "cytotoxicity": "22%"}
{"smiles": "Cc1ccccc1-c1nnc(-c2ccc(Br)cc2)o1", "cytotoxicity": "0.4%"}
